Assay results as given in paper PMC5540273 (PLoS ONE, 2017).
Read-outs that look alike come from different tables or passages of the source.

How the values were obtained:
TAK1 = system: T1, TAK1; settings: concentration: 1 μM, replicates: in singlicate; n = 1
T1 construct: gene MAP3K7

TAOK1 = settings: concentration: 1 μM, replicates: in singlicate; n = 1
TAOK2 = settings: concentration: 1 μM, replicates: in singlicate; n = 1
TAOK3 = settings: concentration: 1 μM, replicates: in singlicate; n = 1
TBK1 = settings: concentration: 1 μM, replicates: in singlicate; n = 1
TEC = settings: concentration: 1 μM, replicates: in singlicate; n = 1
TESK1 = settings: concentration: 1 μM, replicates: in singlicate; n = 1
TGFBR1 = settings: n = 1
TGFBR2 = settings: concentration: 1 μM, replicates: in singlicate; n = 1
TIE1 = settings: concentration: 1 μM, replicates: in singlicate; n = 1
[1] = concentration: 1 μM, replicates: in singlicate
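Further: KINOMEscan kinase panel screen.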

Compound	%Inh (TAK1)	%Inh (TAOK1)	%Inh (TAOK2)	%Inh (TAOK3)	%Inh (TBK1)	%Inh (TEC)	%Inh (TESK1)	%Inh (TGFBR1; [1])	%Inh (TGFBR2)	%Inh (TIE1)	%Inh (TGFBR1; 1 µM)
COc1cc2ncn(-c3cc(OCCCc4ccccc4)c(C(N)=O)s3)c2cc1OC [GSK205189]	0%	0%	0%	0%	15%	0%	4%	0%	0%	22%	
COc1cccc(-n2cnc3c(N)ncnc32)c1 [SKF-97416]	23%	31%	9%	28%	31%	5%	17%	24%	0%	19%	
O=C(Nc1n[nH]c2cc(-c3ccccc3F)ccc12)C1CC1 [SB-733371]	0%	52%	19%	24%	0%	0%	1%	0%	0%	0%	
CCS(=O)(=O)c1ccc(OC)c(Nc2ncc(-c3ccc(F)cc3)o2)c1.Cl [GW591947]	0%	0%	0%	0%	3%	0%	1%	0%	0%	0%	
COC(=O)c1c(-c2ccccc2)c2cc(Br)ccc2c(=O)n1Cc1ccc(S(C)(=O)=O)cc1	39%	0%	0%	0%	19%	25%	22%	4%	0%	21%	
CCS(=O)c1ccc(-c2coc3ccc(-c4nnc(C)o4)cc23)cc1 (stereo not shown)	21%	0%	0%	0%	2%	0%	0%	4%	9%	0%	
Cl.c1ccc(Cn2cnc3cc(Nc4ncnc5ccccc45)ccc32)cc1 [GW272142]	0%	0%	0%	0%	7%	11%	1%	6%	0%	48%	
COc1cc2nccc(Nc3ccc(OCc4ccc(NC(C)=O)cc4)cc3)c2cc1OC.Cl [GW440135]	0%	0%	0%	1%	0%	0%	13%	21%	5%	1%	
O=C1NC(=O)C(c2ccccc2)=C1Nc1cccc(O)c1 [SB-390534]	0%	30%	22%	18%	14%	0%	13%	6%	0%	22%	
COC(=O)c1c(-c2ccccc2)c2cc(C)ccc2c(=O)n1Cc1ccccc1	0%	0%	0%	0%	0%	1%	0%	0%	0%	0%	
Cc1ccc(-c2ccc3c(ccc4sc5c(c43)NC[C@@H](C)N=C5N(C)C)n2)cn1	7%	0%	0%	0%	0%	9%	0%	0%	13%	0%	
COc1cc(Nc2nccc(N3CCC(NC(=O)C4COc5ccccc5O4)C3)n2)cc(OC)c1OC (stereo not shown) [GSK1379761]	7%	11%	0%	5%	0%	0%	33%	12%	0%	17%	
CCC(=O)c1c(-c2ccccc2)c2cc(Cl)ccc2c(=O)n1Cc1cc(S(C)(=O)=O)n(CC(F)F)n1	0%	8%	11%	0%	24%	0%	11%	7%	0%	0%	
Nc1n[nH]c2nnc(-c3ccccc3)c(-c3ccccc3)c12 [GW554060]	0%	0%	0%	0%	8%	0%	2%	12%	0%	8%	
CN1C(=O)C(Nc2cc(Cl)c(O)c(Cl)c2)=C(c2ccc(Cl)cc2)C1=O [SB-404321]	0%	0%	0%	0%	4%	0%	0%	6%	0%	0%	
Cc1nnc(-c2ccc(C)c(-c3ccc(C(=O)O)cc3)c2)o1 [GW608005]	0%	0%	0%	2%	2%	0%	0%	0%	0%	15%	
CCc1ccc(-c2ccc3c(c2)-c2nn(C)cc2S(=O)(=O)N3C)cc1	0%	0%	37%	0%	0%	0%	2%	1%	0%	0%	

Compound	%Inh (TAK1)	%Inh (TAOK1)	%Inh (TAOK2)	%Inh (TAOK3)	%Inh (TBK1)	%Inh (TEC)	%Inh (TESK1)	%Inh (TGFBR1; [1])	%Inh (TGFBR2)	%Inh (TIE1)	%Inh (TGFBR1; 1 µM)
COc1cccc(C2=C(N(C)c3ccccc3)C(=O)NC2=O)c1 [SB-334865]	0%	0%	0%	0%	3%	2%	24%	29%	10%	0%	
COc1cc(OC)cc(-c2cc3cnc(N)nc3nc2NC(=O)NC(C)(C)C)c1	42%	0%	0%	0%	0%	0%	13%	0%	7%	33%	
CCn1c(-c2nonc2N)nc2ccccc21 [SB-693162/GW549034]	33%	0%	0%	3%	34%	0%	14%	53%	0%	56%	
COc1ccc(-c2coc3ccc(-c4nnc(SCc5cccc(C#N)c5)o4)cc23)cc1	23%	0%	10%	0%	10%	0%	0%	11%	0%	17%	
COc1cc(Nc2ccnc3ccc(C(F)(F)F)cc23)cc(OC)c1OC [GW577382]	0%	0%	0%	0%	4%	0%	52%	8%	9%	0%	
Cc1nc(N(C)[C@H]2CN(C(=O)CC#N)CC[C@H]2C)c2cc[nH]c2n1	6%	10%	0%	0%	0%	4%	0%	0%	0%	1%	
COc1cc2ncn(-c3cc(OCc4ccc(S(C)(=O)=O)cc4)c(C(N)=O)s3)c2cc1OC [GW869979]	0%	18%	0%	0%	34%	12%	0%	0%	0%	0%	
Cn1c(=O)c(F)c(Nc2ccc(I)cc2F)c2c(=O)n(OC[C@H](O)CO)cnc21	0%	0%	27%	0%	52%	30%	31%	20%	13%	0%	
COc1ccc(Nc2nccc(N3CCC(NS(=O)(=O)c4ccc(NC(C)=O)cc4)C3)n2)cc1 (stereo not shown) [GSK1379729]	0%	2%	0%	2%	11%	3%	16%	7%	7%	20%	
CCC(=O)c1c(-c2ccccc2)c2cc(Cl)ccc2c(=O)n1Cc1cc(C(=O)NC2CC2)n(C)n1	3%	0%	0%	0%	0%	2%	23%	8%	0%	6%	
Nc1nc(N)c2nc(-c3ccccc3)[nH]c2n1 [SKF-12778]	4%	16%	0%	17%	16%	7%	12%	0%	3%	26%	
Cc1cccc(-c2cc(-c3c[nH]nc3-c3ccccn3)ccn2)c1 [GW679395]	0%	0%	0%	0%	12%	0%	9%		0%	0%	57%
FC(F)(F)c1ccc(-c2ncn(CCCN3CCOCC3)c2-c2ccncc2)cc1 [SB-217780]	24%	0%	0%	0%	3%	3%	12%	2%	0%	15%	
CCCC(=O)Nc1n[nH]c2ncc(-c3cccc4ccccc34)cc12 [SB-642057]	0%	0%	1%	1%	27%	15%	40%	14%	49%	0%	
Cc1cc(Nc2nc(-c3cccc(C)n3)nc3ccccc23)ccn1 [GW872411]	0%	0%	29%	0%	0%	1%	0%		0%	0%	83%
Cc1nnc(-c2ccc3ncn(-c4ccc(S(C)=O)cc4)c3c2)o1 (stereo not shown)	3%	100%	0%	96.2%	19%	1%	8%	0%	38%	0%	
Cc1c(Cn2c(C)nn3c(=O)cc(N4CCO[C@H](C)C4)nc23)cccc1C(F)(F)F [GSK2373690]	0%	0%	9%	0%	1%	0%	34%	0%	4%	10%	
